# The whole screen tested about 2,300 compounds, of which about 1,400 (61%) were called active. About 7% were inconclusive and are not listed. The rule behind the calls is not given here. So high a share suggests a set chosen from earlier hits. A selection follows. Results with a measured potency or affinity are listed apart.
# Biological target: FAD-linked sulfhydryl oxidase ALR (Homo sapiens) (UniProt P55789)
# Experiment: ALR-catalysed DTT oxidation blockers – biochemical, H2O2 detection, luminescence, cherry-pick, dose response (AID 493248)
# Details: purified ALR, H2O2 HRP-luminol luminescence; at 10 µM (top of the series)
# Chain of FAD-linked sulfhydryl oxidase ALR (Homo sapiens) (P55789 whole entry, looked up): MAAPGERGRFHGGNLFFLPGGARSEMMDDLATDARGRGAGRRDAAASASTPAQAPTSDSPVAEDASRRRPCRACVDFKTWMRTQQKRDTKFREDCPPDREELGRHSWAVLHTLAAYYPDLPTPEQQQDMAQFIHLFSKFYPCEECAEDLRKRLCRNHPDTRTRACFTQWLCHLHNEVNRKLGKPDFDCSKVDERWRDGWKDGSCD
row,SMILES,"activity change, negative = inhibition [%]"
1,COc1ccc(-c2n[nH]c(=S)n2Cc2ccco2)cc1,-32.4
2,S=c1[nH]nc(-c2ccco2)n1/N=C/C=C/c1ccccc1,-45.1
3,CC1CCCCC1n1c(-c2cccnc2)n[nH]c1=S (stereo unspecified),-2.8
4,C=CCn1c(-c2sccc2C)n[nH]c1=S,0.591
5,N#Cc1ccccc1S(=O)(=O)N1CCN(C(=O)Cc2coc3cc(O)ccc23)CC1,-102
6,CCN(C=NC1=NN(c2cccc(C(F)(F)F)c2)CC1)CC,4.04
7,COC(=O)c1[nH]c2cc(OC)ccc2c1N=CN(C)C,-64.5
8,CCc1ccc(OC)c(-c2csc(N)n2)c1,3.63
9,O=c1oc(-c2ccc(F)cc2)nc2ccsc12,-52.7
10,O=C(Nc1ccccc1N1CCCCC1)c1cnccn1,-36.5
11,Cc1ccc(C(=O)C2CCN(CC(=O)Nc3ccc(N(C)C)cc3)CC2)cc1,-106
12,C=CCn1c(-c2ccc(N)cc2)nc2ccccc21,-33.2
13,C=CCn1c(-c2cc(OC)cc(OC)c2)n[nH]c1=S,-54.8
14,CCN(C(=O)CN1CCN(c2cccc(Cl)c2)CC1)c1c(N)n(Cc2ccccc2)c(=O)[nH]c1=O,-43.8
15,Cc1nnc(N2CCN(Cc3ccccc3)CC2)[nH]c1=O,42.6
16,CCn1c(=O)c2c3c(sc2n2c(=S)[nH]nc12)CCC3,-18.2
17,COc1cccc(/C=N/NC(=O)CNC(=O)c2ccncc2)c1O,-31.5
18,COc1cc(/C=N\NC(=O)c2ccc(-c3ccccc3)cc2)cc(OC)c1O,-59.8
19,COc1cc2c(ccc3cc(OC)c(OC)c(O)c32)cc1O,-112
20,Cc1nc2ccc(-c3ccccc3)cc2o1,-7.02
21,c1c2c(cc3sc(N4CCCCC4)nc13)OCO2,-5.07
22,C[C@H](NC(=O)c1cc2c(cn1)[nH]c1ccccc12)C(=O)O,-94.7
23,O=C(O)c1[nH]c2ccccc2c1NS(=O)(=O)Cc1ccccc1,-42.2

row,SMILES,"activity change, negative = inhibition [%]"
1,CCCn1cnc2cc(NCc3cccc(OC)c3)ccc21,395
2,Cn1cnc2cc(NCc3ccccc3O)ccc21,297
3,Oc1ccc(-c2n[nH]c(=S)n2Cc2ccco2)cc1,-29.1
4,COc1ccc(C(=O)N/N=C(\Cc2ncc[nH]2)c2ccccc2)cc1,-40
5,Cc1[nH]nc(-c2ccc(O)cc2O)c1Oc1ccccc1,-84.3
6,COc1ccc(S(=O)(=O)n2nc(OC(=O)c3ccco3)cc2N)cc1,-55.8
7,O=C1NN(c2ccccc2)C(=O)/C1=C\c1ccccc1,-5.6
8,N/C(=N\N=C\c1ccc(O)cc1)c1nonc1N,-84.5
9,Nc1cc(C(F)(F)F)ccc1C(=O)O,8.42
10,COc1ccccc1N1CC(C(=O)Nc2nnc(SCc3cccnc3)s2)CC1=O (stereo unspecified),-17.9
11,COC(=O)c1ccc(-c2nc3cc(N)ccc3o2)cc1,72.5
12,Cc1ccc(-c2nc3cc(N)ccc3o2)c(C)c1,19.5
13,Cc1ccc(C)c(-c2nc3cc(N)ccc3o2)c1,-81.2
14,Nc1ccc2nc(-c3cccs3)[nH]c2c1,-80
15,COc1ccc(-c2cc(C(F)F)n3ncc(C(=O)n4ccnc4C)c3n2)cc1,-48
16,CCCN1CCC(=O)N([C@H](CSc2ccc(OC)cc2)CC(C)C)CC1,20.7
17,O=C(O)CCn1c2c(c3ccccc31)CCCC2,5.37
18,Cc1ccc(Nc2nnns2)cc1C,-6.48
19,Cc1ccc(NCCC(=O)c2cccs2)cc1C,-51.1
20,CN(C)c1ccc(CN(C(=O)c2cc3ccccc3oc2=O)C2CCS(=O)(=O)C2)cc1 (stereo unspecified),-17.6
21,COc1ccc(NC2CCCN(C(=O)c3ccc(C)nc3)C2)cc1 (stereo unspecified),289
22,S=c1[nH]nc(-c2ccncc2)n1Cc1ccco1,-47.7
23,Cc1cccc(C(=O)N2CCCC(N3CCN(c4ccc(F)cc4)CC3)C2)n1 (stereo unspecified),-66.1

# Reference: PubChem BioAssay AID493248 (Broad Institute, 2011)
